Laboratory results from the supplement of paper PMC10849652.
Targets with a hit are over-represented here; the source holds about 7,900 in all. About 0.6% of all pairs of compound and target were hits.

What follows are targets tested with c1cn2cc(-c3ccc4cn[nH]c4c3)nc(Nc3ccc(N4CCOCC4)cc3)c2n1 [entospletinib] (assay: log2 fold change, soluble protein after heating vs DMSO (PISA); higher = thermal stabilisation; K562 cells, 10 uM, 30 min; active = over 0.2 and 3.5 SD of the protein, either way, in both replicates (recomputed)).
Outline: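 Thermal stability values are relative to control samples and come from duplicates. They are expressed as log2 fold changes. For measurement, K562 cells (2×10^6 cells/mL) received 10 μM compound for 30 min, and aliquots were heated for 3 min over 48°C-58°C, pooled, and extracted at 4°C in PBS with 0.5% NP-40. Soluble protein, the supernatant after 21,000xg for 90 min, was quantified by TMTpro 16plex LC-MS/MS with equalised channel sums.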

Sequence of UniProt Q13227 (Q13227 whole entry, looked up): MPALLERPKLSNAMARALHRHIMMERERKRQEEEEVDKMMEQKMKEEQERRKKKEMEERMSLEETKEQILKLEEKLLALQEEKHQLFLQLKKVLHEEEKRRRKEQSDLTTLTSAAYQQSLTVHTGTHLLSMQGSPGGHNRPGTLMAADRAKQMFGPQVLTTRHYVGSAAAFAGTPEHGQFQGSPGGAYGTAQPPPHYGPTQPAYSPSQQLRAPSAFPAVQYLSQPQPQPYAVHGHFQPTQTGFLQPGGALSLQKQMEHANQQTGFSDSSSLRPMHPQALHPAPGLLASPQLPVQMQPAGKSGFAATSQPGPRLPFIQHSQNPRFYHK
Sequence of UniProt P16278 (P16278 whole entry, looked up): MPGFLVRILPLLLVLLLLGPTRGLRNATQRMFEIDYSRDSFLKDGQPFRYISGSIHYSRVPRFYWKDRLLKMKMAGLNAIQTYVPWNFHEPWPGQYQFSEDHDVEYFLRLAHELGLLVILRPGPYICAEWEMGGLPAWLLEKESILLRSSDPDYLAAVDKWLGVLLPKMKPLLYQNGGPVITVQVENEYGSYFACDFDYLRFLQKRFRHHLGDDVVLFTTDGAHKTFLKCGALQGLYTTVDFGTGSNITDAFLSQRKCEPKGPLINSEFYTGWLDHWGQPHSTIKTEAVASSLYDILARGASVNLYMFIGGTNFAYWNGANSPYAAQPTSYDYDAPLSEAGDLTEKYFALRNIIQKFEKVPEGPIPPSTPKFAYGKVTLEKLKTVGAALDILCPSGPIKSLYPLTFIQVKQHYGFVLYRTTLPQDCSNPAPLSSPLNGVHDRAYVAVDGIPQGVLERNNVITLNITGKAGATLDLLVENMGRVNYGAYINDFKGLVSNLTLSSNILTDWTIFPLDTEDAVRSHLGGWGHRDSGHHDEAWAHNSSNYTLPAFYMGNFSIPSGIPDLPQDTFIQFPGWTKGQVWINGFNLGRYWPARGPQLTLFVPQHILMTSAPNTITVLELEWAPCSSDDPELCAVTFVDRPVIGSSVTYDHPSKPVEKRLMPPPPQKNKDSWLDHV
Sequence of UniProt Q9H6D7 (Q9H6D7 whole entry, looked up): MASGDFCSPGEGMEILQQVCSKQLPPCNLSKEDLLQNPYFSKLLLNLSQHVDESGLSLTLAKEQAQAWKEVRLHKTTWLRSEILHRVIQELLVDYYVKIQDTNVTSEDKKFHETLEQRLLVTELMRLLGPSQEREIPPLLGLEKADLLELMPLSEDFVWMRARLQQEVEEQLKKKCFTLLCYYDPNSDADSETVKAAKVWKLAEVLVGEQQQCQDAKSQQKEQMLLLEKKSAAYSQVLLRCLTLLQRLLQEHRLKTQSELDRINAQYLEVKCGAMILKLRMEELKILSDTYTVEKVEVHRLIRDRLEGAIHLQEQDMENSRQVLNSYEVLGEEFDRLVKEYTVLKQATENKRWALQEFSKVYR
Sequence of UniProt Q6Y7W6 (Q6Y7W6 whole entry, looked up): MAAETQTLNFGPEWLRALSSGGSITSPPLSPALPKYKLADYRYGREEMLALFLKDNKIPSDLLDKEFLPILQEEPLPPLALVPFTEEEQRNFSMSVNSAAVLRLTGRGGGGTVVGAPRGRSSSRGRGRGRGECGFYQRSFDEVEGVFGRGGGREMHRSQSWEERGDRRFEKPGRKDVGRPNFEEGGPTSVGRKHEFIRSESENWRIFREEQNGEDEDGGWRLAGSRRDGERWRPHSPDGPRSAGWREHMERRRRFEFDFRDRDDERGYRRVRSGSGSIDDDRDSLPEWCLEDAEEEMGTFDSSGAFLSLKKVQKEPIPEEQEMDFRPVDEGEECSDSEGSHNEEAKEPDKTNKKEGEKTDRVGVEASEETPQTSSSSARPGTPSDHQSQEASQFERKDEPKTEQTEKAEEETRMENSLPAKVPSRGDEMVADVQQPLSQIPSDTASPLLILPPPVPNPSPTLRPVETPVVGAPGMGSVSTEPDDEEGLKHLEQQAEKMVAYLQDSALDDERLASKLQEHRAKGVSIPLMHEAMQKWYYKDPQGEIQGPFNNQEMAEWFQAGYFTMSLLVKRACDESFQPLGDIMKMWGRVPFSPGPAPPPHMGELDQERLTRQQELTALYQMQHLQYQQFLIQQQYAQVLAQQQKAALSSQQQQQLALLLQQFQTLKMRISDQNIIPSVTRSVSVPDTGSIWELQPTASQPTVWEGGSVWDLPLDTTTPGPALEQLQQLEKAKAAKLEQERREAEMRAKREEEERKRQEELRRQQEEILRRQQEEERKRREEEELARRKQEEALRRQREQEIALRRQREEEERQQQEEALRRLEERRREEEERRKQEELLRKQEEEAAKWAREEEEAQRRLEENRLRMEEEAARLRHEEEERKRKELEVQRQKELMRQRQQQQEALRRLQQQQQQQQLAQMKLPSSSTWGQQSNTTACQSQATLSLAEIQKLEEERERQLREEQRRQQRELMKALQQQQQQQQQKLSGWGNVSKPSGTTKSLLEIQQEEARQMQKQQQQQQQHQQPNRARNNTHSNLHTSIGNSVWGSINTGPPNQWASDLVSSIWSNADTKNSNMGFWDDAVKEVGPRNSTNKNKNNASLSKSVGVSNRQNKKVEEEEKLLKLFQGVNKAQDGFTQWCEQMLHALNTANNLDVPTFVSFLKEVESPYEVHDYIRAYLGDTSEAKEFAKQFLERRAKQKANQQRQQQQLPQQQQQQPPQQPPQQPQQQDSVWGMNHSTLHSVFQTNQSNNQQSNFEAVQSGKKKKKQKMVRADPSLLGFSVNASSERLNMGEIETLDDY
Sequence of UniProt P36969 (P36969 whole entry, looked up): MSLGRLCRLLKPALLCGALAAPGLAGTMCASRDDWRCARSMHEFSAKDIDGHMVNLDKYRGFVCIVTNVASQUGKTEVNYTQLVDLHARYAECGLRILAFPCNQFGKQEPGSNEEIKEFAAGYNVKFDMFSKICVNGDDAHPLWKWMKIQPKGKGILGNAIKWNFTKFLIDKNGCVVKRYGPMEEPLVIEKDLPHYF
Sequence of UniProt P36915 (P36915 whole entry, looked up): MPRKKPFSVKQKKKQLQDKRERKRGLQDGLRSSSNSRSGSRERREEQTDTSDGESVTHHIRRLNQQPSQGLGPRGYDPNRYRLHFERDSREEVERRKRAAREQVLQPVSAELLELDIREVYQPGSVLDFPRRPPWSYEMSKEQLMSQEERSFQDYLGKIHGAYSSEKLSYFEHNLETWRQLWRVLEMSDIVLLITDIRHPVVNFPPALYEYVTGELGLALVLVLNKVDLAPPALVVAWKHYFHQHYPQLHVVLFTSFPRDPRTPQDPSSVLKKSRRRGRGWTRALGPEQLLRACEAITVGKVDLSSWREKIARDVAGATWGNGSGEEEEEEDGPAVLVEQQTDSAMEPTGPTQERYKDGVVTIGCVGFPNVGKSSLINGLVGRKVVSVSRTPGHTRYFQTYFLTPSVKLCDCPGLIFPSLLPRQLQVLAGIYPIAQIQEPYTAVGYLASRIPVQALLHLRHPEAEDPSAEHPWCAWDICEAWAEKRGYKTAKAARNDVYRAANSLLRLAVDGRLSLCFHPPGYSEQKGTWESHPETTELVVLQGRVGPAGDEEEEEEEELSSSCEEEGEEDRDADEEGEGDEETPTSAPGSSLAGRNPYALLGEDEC
Sequence of UniProt P0CL80 (P0CL80 whole entry, looked up): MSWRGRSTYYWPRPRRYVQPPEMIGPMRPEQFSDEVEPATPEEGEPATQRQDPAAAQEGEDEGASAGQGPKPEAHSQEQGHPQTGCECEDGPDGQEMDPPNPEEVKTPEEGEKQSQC
Sequence of UniProt P40939 (P40939 whole entry, looked up): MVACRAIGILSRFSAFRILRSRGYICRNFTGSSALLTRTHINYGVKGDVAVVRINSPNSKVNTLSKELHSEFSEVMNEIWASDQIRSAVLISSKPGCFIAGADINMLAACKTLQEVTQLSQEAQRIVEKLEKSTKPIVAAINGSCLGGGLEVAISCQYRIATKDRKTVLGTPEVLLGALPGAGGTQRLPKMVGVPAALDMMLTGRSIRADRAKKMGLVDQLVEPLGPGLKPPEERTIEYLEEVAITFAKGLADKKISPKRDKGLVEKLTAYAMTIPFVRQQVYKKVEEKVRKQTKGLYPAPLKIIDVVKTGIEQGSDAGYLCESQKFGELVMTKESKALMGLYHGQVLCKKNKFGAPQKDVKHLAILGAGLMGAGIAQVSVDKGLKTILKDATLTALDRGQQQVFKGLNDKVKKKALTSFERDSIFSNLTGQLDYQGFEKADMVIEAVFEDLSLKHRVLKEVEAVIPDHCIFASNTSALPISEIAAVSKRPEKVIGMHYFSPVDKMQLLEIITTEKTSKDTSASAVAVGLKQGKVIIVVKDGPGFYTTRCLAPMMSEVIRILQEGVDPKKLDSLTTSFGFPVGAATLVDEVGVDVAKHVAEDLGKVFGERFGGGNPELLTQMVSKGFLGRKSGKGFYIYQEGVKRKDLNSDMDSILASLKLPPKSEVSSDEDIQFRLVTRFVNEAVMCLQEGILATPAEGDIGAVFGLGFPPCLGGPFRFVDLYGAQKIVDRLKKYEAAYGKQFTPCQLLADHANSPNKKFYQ
Sequence of UniProt Q13547 (Q13547 whole entry, looked up): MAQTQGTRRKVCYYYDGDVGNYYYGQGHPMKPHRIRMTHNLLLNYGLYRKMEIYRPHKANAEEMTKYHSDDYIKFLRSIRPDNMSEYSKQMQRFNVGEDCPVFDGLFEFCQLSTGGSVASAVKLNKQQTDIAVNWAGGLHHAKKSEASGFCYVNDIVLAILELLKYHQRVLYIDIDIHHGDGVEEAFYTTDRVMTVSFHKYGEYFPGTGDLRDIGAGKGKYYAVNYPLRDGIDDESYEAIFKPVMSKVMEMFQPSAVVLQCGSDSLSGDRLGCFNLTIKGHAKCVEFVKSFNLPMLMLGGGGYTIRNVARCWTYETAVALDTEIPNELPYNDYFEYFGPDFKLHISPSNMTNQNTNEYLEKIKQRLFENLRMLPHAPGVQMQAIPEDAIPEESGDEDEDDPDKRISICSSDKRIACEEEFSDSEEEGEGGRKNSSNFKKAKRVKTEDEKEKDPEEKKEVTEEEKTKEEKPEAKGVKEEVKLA
Sequence of UniProt Q9Y3D6 (Q9Y3D6 whole entry, looked up): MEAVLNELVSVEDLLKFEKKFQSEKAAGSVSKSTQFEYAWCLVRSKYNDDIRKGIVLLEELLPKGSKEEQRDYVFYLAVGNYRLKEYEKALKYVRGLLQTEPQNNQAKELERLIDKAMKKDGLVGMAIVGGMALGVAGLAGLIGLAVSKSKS

Target | log2 fold change
FEN1 (UniProt P39748) | -0.051 (inactive)
GNL1 (UniProt P36915) | 0.028 (inactive)
GAGE12F (UniProt P0CL80) | 0.031 (inactive)
GBF1 (UniProt Q92538) | -0.005 (inactive)
HEXA (UniProt P06865) | 0 (inactive)
GLS isoform 3 (UniProt O94925) | -0.055 (inactive)
GAB2 (UniProt Q9UQC2) | 0.046 (inactive)
HNRNPUL2 (UniProt Q1KMD3) | 0.007 (inactive)
HAX1 (UniProt O00165) | 0.028 (inactive)
HK2 (UniProt P52789) | -0.54 (active)
GLUL (UniProt P15104) | -0.019 (inactive)
H2AZ1 (UniProt P0C0S5) | -0.001 (inactive)
FIS1 (UniProt Q9Y3D6) | 0.038 (inactive)
H2AFX (UniProt P16104) | -0.005 (inactive)
GALNT4 (UniProt Q8N4A0) | -0.015 (inactive)
FNTA (UniProt P49354) | 0.111 (inactive)
HSPA8 (UniProt E9PK54) | -0.212 (inactive)
GLUD1 (UniProt P00367) | 0.173 (inactive)
GPNMB (UniProt Q14956) | 0 (inactive)
HDAC1 (UniProt Q13547) | -0.014 (inactive)

Target | log2 fold change
GCC2 (UniProt Q8IWJ2) | 0.144 (inactive)
FKBP3 (UniProt Q00688) | -0.028 (inactive)
FASTKD1 (UniProt Q53R41) | -0.11 (inactive)
GIGYF2 (UniProt Q6Y7W6) | -0.02 (inactive)
GPX4 (UniProt P36969) | 0.02 (inactive)
HAUS4 (UniProt Q9H6D7) | 0.147 (inactive)
GLB1 (UniProt P16278) | 0.022 (inactive)
GATD1 (UniProt Q8NB37) | -0.021 (inactive)
HNRNPK isoform 2 (UniProt P61978) | 0.064 (inactive)
FLNA (UniProt P21333) | 0.062 (inactive)
GALK1 isoform 2 (UniProt P51570) | -0.103 (inactive)
GDE1 (UniProt Q9NZC3) | 0 (inactive)
GYG1 (UniProt P46976) | 0.643 (active)
HADHA (UniProt P40939) | 0.01 (inactive)
HSPA8 (UniProt P11142) | 0.043 (inactive)
GPS2 (UniProt Q13227) | 0.058 (inactive)
GTF2E2 (UniProt P29084) | -0.011 (inactive)
FBXO42 (UniProt Q6P3S6) | -0.049 (inactive)
FARS2 (UniProt O95363) | 0.011 (inactive)
